Assay results reported in the supplement of paper PMC10681739.

Key:
[1] = biological target: T1, ETS1 (UniProt P14921); test: ETS1 binding intensity (PBM fluorescence), ETS1 alone (arbitrary fluorescence units); higher = stronger binding; settings: ETS1 concentration 1 nM; RUNX1 concentration 0 nM
T1 sequence: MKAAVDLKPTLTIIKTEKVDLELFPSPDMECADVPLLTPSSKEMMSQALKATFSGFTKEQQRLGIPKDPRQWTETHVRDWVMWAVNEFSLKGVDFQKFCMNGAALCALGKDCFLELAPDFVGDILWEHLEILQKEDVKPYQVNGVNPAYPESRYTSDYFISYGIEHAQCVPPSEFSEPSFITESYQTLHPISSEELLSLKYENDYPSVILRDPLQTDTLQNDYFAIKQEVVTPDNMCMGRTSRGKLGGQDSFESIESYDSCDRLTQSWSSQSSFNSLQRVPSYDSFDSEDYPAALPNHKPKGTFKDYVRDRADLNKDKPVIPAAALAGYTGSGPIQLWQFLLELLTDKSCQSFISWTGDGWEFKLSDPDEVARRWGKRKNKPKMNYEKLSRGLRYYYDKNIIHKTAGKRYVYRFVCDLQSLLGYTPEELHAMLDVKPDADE

[2] = biological target: T1, ETS1; test: ETS1 binding intensity (PBM fluorescence) in presence of RUNX1, normalised to ETS1-only experiment (arbitrary fluorescence units); higher = stronger binding; settings: ETS1 concentration 1 nM; RUNX1 concentration 25 nM

Sequence	ETS1 binding intensity [1]	ETS1 binding intensity [2]
ACCTTCCTTCCTGCCTCCCTTGTGGCTCCAGTCCAC	552	312
GGGGCAGGAAACAGCGTCCTGCGCGGGTAGCCCCTG	775	918
CCTCATTTCCGGGCTGTTTGCGCGCAAGCCCACATC	1090	968
CAGTGGCTTCCTCCCCACCTCCTACCACATTCAATG	517	467
TCCAGGATGTGCTGAACCTCCAGAAACCACCGGCTT	436	684
CTCAGAGGCACCAAGGGAAGTGGTTAAAACAGAAAG	677	1790
GAGATAGTCTGGAGGGGAAGTGGTTATAAGTGATAA	797	1290
TGAGCCCCAGCAAGGGGAAGTGGTTAACCCAGGGTC	709	1960
ATCAAAGAACGGATATTGCTGTGACACCGCGGGGAC	1380	1560
GCAAAGATACATCCTTCTCCCCACAGACTAAGTTTC	490	412
CAAAGGGGAACGAGGAAACCGCCAGGGGCGGGGCGG	485	475
CCATTTCCTGATTCTAATGTTCATCAACCACTTTTG	504	397
CTGCACAAGGAAGCGCCTGTGTTGCTGTGGGCGGAG	472	402
GTCGTCAGCGTCTTCCTGTCAGCGGTCGGCAGAGCC	706	562
CACCTGCCTTGCTTCCTGCGGTGCAACCGGCGGGAG	499	585
TGGAATTGAAAGGAAGCTGGCGCCACCGCAGAGGAC	658	2830
TGAAGGGACGGAAGGGACAGAACTTGCGGGAGGCAC	497	416
AATTCCCAGGAAGCACTCGGCAGCCACAAACTGATG	539	483
GCTCTGGCGGAAGATGTCCCTGCGGTGCAGCTGCCG	397	465
TCTTTTTATTTCCTGTGCAGTCTCGCCCACAGCACT	1070	1030
TAGCCATCGTGCAAAGGATGTGGTGAAGTCAGTCAG	942	2620
CTGCACAGGGAAGTGAGTGTCGAGCTCACCGCACCG	383	690
CTTGTTATCCTTCCGGAGGCGGTAACTCATGAGAGA	497	352
GCTTTGCAGTTTCCTCTGTGGAACACCACACACAGT	418	494
TGGTGTGACCAGGATGTGAACCGCGGCAAGCTGCCT	995	992

Sequence	ETS1 binding intensity [1]	ETS1 binding intensity [2]
CAGGCCTGTGATTTCCTCTGAGTGGTTTTCTTGGCC	465	401
AATAAACAGGAAGGTCTCTTGGAGCTGTGGTCTTGG	677	1110
ACAGGAAGTCAGCTGAGTACCGAGCAAGCCGCATGC	1770	2090
TAAACCCTGCTTCCTGTCCCTGCGCCCCACAAGGAG	1290	1150
ACCCTCTTTCCGGTGGAAAGCTGCGGCCTCCCAGAG	464	380
TGAATATTCTTCCGCACGTACCCACATGGCTCACTT	486	337
ACACCACTCAGGAAGACAAAGCCACACCTCACACCG	487	440
GAACTGAAGAAGGCAGGAAGCCACAGGCTCCTGGGT	1730	2280
GAGTGGGGGTGGGGAGGAAGCCACAGGGCCGGGCTG	624	771
TGATGCAGGAAGGGGTGGAGTCACCACAGGAGGTAG	827	952
TAGAAAAGGAAGCAGGGTAGGTGTGGTATCTGGGTC	587	575
TGTTTGTTTCCGAAGATTAGCCAGCCTGCGGTAGAG	437	605
AGCACGCCGGGAAATGGAGTCTCAGGTGGTTTTTAA	443	364
GGTTTTGGTAGGAAGGAAAGTGGTTTTCATAGGAAG	588	598
GCACGCGCCGGGCGGAACCCACAGGCCTGGAAGCGA	537	803
GGAGTGAGGAGGAAGCGGAGGCGAGACCGCGCTCAA	464	399
GTCAGGAAACACATAGTTGTGTTTAACCTCAGGAAA	466	399
CAACAAGAGGAAATCAGAAACACTGAAGCCACAGCT	420	463
AACACTATTTCCTTTCTTGCTGCCCACATTTTAACA	520	447
GGTCACATCCTTTCCCTTCTGTGTCTCAGCCGCAGT	421	449
TGCTTCCGGCGGGCGCTTGCTCCCCGCGGTCCGCAC	657	762
GATTAAGAGGAAGTGTGTGTGATTATTACCGCTGGA	1310	1540
GACACCTGAGAGGATGTGTGGCTTTGTGCTATGAGA	769	847
TGTTTACTTCCTGGAGGCACTTTGGTTTTTCTTTCT	490	325
